From the supplement of paper PMC11732987, “Enantioselective OTUD7B fragment discovery through chemoproteomics screening and high-throughput optimisation” (Communications Chemistry, 2025) come the findings set out here.

Unmarked numbers belong to inactive results.

UniProt O00303, sequence (O00303 whole entry): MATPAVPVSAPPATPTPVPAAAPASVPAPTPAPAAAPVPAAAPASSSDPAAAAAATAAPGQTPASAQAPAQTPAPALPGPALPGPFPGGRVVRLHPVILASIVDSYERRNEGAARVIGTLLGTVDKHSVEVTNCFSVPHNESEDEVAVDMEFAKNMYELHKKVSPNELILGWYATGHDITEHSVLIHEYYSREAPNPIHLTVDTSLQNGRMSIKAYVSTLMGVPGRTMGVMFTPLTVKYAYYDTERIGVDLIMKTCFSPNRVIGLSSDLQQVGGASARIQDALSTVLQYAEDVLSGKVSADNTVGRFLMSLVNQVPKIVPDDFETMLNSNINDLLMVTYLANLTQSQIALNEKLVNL
UniProt O00487, sequence (O00487 whole entry): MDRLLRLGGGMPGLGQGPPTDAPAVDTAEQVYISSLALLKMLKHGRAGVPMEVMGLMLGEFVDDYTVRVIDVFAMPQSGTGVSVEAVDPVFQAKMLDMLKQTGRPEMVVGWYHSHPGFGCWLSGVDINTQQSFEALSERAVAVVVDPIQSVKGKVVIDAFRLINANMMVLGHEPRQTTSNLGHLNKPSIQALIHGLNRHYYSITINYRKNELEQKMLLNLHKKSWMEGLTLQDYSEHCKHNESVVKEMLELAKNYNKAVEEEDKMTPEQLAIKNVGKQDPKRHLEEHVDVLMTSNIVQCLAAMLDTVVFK
UniProt Q9Y5K5, sequence (Q9Y5K5 whole entry): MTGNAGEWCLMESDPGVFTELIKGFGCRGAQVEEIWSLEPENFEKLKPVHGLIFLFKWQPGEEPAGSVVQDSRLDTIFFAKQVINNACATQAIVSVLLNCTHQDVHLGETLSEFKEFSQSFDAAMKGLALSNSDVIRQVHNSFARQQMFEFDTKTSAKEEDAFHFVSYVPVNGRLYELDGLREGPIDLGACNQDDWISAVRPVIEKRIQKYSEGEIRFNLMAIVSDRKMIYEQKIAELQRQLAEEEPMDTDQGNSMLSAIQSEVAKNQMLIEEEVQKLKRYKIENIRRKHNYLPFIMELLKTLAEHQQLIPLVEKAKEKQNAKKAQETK
UniProt Q96JH7, sequence (Q96JH7 whole entry): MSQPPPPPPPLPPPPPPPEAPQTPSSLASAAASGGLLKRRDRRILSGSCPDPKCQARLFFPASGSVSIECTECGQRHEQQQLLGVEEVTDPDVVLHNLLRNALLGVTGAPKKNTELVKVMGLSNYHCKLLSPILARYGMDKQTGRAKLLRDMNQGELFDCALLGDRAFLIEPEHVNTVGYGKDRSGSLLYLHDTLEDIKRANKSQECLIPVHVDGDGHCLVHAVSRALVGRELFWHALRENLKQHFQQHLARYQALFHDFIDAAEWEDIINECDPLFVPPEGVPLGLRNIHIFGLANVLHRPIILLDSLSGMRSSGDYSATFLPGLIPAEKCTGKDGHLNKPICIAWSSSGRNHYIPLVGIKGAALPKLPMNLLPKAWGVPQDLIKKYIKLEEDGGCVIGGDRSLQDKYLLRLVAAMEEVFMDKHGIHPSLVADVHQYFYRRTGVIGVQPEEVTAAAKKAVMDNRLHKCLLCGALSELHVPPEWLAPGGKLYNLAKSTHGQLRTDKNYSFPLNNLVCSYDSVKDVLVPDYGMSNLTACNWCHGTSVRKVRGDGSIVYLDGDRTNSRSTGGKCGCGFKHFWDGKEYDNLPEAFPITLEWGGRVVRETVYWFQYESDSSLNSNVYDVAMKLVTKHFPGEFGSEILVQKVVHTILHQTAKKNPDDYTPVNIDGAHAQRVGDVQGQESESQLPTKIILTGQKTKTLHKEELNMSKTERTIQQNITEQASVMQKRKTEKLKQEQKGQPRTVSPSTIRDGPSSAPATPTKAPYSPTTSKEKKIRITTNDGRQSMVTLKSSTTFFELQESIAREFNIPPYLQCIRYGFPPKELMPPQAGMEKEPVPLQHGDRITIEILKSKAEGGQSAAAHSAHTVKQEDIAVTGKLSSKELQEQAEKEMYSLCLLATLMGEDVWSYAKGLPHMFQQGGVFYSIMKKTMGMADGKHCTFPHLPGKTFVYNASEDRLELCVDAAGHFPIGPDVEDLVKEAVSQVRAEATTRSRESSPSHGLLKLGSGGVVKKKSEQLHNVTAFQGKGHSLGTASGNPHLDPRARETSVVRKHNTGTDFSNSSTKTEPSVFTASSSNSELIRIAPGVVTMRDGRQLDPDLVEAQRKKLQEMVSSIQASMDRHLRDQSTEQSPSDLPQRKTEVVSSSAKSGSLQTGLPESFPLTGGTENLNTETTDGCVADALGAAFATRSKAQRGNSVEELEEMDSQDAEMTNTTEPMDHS
UniProt P15374, sequence (P15374 whole entry): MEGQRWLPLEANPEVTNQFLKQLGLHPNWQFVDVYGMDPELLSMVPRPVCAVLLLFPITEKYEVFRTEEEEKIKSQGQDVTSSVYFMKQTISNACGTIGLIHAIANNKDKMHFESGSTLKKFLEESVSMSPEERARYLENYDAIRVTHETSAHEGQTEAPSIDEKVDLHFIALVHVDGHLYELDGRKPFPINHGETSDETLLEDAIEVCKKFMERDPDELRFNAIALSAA
UniProt Q70EL1, sequence (Q70EL1 whole entry): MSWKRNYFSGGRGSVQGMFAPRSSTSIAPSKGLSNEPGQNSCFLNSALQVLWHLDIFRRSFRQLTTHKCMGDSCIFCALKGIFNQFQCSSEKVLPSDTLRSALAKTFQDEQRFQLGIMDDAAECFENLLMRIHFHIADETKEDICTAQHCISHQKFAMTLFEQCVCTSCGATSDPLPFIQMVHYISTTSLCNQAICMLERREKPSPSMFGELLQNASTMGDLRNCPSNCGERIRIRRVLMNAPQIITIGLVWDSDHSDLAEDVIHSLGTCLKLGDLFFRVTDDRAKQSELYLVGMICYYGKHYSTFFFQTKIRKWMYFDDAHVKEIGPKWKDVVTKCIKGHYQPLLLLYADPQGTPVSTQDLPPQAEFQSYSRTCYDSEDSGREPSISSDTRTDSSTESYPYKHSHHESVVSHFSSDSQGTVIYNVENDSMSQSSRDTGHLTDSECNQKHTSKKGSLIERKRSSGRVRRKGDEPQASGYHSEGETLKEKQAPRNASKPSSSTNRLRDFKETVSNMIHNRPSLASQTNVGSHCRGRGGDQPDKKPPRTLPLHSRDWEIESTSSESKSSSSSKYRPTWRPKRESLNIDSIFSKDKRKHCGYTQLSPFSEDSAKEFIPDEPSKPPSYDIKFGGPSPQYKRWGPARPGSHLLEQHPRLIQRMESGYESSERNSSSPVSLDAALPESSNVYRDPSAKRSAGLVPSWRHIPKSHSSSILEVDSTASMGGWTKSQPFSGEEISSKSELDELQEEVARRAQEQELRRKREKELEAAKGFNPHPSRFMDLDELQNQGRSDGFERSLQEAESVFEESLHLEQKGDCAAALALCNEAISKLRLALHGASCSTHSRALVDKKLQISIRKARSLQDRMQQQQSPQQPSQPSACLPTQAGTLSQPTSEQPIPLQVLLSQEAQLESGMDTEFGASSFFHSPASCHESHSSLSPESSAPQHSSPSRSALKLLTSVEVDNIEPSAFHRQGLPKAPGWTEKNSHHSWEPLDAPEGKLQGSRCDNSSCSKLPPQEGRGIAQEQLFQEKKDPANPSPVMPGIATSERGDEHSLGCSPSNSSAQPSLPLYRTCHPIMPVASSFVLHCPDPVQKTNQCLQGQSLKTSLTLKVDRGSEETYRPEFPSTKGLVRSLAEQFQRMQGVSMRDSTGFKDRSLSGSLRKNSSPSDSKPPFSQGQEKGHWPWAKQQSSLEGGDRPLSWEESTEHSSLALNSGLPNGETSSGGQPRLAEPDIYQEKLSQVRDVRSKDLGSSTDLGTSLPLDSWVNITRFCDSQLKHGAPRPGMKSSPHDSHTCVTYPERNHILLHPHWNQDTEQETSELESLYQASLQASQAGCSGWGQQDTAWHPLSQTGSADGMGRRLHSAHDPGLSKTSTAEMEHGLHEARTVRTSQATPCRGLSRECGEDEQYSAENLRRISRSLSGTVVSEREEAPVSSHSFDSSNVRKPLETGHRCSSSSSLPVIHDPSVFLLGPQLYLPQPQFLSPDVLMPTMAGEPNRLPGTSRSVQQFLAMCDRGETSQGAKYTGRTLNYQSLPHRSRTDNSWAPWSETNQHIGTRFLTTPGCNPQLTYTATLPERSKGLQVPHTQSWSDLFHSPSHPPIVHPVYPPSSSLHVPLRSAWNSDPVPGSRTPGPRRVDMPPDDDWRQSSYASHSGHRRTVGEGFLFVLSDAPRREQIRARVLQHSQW
UniProt Q9UGI0, sequence (Q9UGI0 whole entry): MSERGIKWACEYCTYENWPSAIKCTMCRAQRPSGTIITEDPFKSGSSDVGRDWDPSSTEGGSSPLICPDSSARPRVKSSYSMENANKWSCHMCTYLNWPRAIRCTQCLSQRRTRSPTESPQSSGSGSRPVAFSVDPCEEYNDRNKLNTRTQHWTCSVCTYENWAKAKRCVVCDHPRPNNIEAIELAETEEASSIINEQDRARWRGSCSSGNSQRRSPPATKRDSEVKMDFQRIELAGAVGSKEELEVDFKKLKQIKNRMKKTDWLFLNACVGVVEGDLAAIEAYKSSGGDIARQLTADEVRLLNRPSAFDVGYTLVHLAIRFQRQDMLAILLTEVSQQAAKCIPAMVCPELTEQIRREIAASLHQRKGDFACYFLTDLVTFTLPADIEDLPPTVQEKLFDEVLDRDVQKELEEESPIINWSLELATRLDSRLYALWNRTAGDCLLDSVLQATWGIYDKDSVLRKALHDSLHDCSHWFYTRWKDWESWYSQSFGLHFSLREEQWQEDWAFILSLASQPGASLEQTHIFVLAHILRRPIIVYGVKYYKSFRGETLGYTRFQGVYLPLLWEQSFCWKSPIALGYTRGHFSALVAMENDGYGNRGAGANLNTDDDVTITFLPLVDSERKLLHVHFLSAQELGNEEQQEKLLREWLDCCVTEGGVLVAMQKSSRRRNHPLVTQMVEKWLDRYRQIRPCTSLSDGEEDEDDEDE

Compound in one experiment: ClCC(=O)N1CCC(CC#N)C1
As to the kind of experiment: log2 ratio of Biotin-Ahx-Ub-VS probe labelling (compound/DMSO); higher = less target engagement, active = hit call of the paper (q ≤ 0.05, log2 ratio ≤ -1). Particulars: compound concentration: 50uM; treatment time: 3 h. The procedure:
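Round 2 competitive ABPP in HEK293T lysate. Purified HTC-D2B compounds were tested at 50 and 200 µM for 3 h, followed by Biotin-Ahx-Ub-VS enrichment and diaPASEF LC-MS/MS. Values are the average log2 ratio (compound/DMSO) from an unpaired t-test (n=3 treated, n=26 DMSO).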
With UniProt Q8TE49, the “log2 ratio of Biotin-Ahx-Ub-VS probe labelling” value (“log2 ratio” below) is -0.317.
Still for that read-out and setting: under OTUD6B (UniProt Q8N6M0) stands -0.197; under USP4 (UniProt Q13107), -0.106; under USP38 (UniProt Q8NB14), 0.00826.
Still for that read-out and setting: under UniProt O00487 stands -0.033.
The same measure, in the same setting: under USP54 (UniProt Q70EL1) stands -0.068; under PSMD7 (UniProt P51665), 0.408; under USP42 (UniProt Q9H9J4), -0.0062.
For OTUD4 (UniProt Q01804), the “log2 ratio” value was -0.19.
Regarding COPS5 (UniProt Q92905), the “log2 ratio” value was -0.111.
Regarding VCPIP1 (UniProt Q96JH7), the “log2 ratio” value was -0.405.
Same read-out and setting: the value for UniProt Q9UGI0 was -0.025; that for EIF3F (UniProt O00303) was -0.172.
Still for that read-out and setting: the value for USP34 (UniProt Q70CQ2) was 0.721; that for UCHL3 (UniProt P15374) was -0.263.
On the same count and under the same terms, under UniProt Q70EL2 stands -0.0717; under ALG13 (UniProt Q9NP73), 0.259.
With USP36 (UniProt Q9P275), the “log2 ratio” value was -0.193.
Regarding USP25 (UniProt Q9UHP3), the “log2 ratio” value is -0.617.
The same measure, in the same setting: under UCHL5 (UniProt Q9Y5K5) stands -0.227.

The same experiment, now with this note: compound concentration: 200uM; treatment time: 3 h.
For UniProt Q8TE49, the “log2 ratio” value was -0.54.
On the same count and under the same terms, under OTUD6B (UniProt Q8N6M0) stands -0.265.
Same read-out and setting: the value for USP4 (UniProt Q13107) was 0.254.
Same read-out and setting: the value for USP38 (UniProt Q8NB14) was -0.302; that for UniProt O00487 was -0.198.
USP54 (UniProt Q70EL1): the “log2 ratio” value is -0.954.
Same read-out and setting: under PSMD7 (UniProt P51665) stands 0.631.
On the same count and under the same terms, the value for USP42 (UniProt Q9H9J4) was 0.221.
Regarding OTUD4 (UniProt Q01804), the “log2 ratio” value was -0.226.
The same measure, in the same setting: the value for COPS5 (UniProt Q92905) was -0.11.
Same read-out and setting: under VCPIP1 (UniProt Q96JH7) stands -0.311; under UniProt Q9UGI0, -0.16.
Still for that read-out and setting: under EIF3F (UniProt O00303) stands 0.14; under USP34 (UniProt Q70CQ2), -0.382; under UCHL3 (UniProt P15374), -0.193.
Regarding UniProt Q70EL2, the “log2 ratio” value is -0.437.
The same measure, in the same setting: the value for ALG13 (UniProt Q9NP73) was 0.307; that for USP36 (UniProt Q9P275) was 0.0225; that for USP25 (UniProt Q9UHP3) was -2.11 (active).
Same read-out and setting: the value for UCHL5 (UniProt Q9Y5K5) was -0.17.
